Results from PubChem BioAssay AID504832 (National Center for Advancing Translational Sciences (NCATS), 2011).
The campaign covered roughly 310,000 compounds. About 18,000 (5.8%) were called active. Not shown: some 22% with an inconclusive outcome. The call rests on the fitted dose curve; in most records, active means well fitted inhibition curve with a large enough effect; inconclusive means small, poorly fitted or top-dose-only effect, or another doubt; inactive means no such curve, though single readings can be large or run the other way. Many of the other results were omitted from the sample, so actives are more common in it than they were.

Test: Primary qHTS for delayed death inhibitors of the malarial parasite plastid, 48 hour incubation
Settings: P. falciparum luciferase growth in erythrocytes; series mostly up to 28.7 µM; activity change, negative = inhibition: at the top concentration
Procedure, shortened: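 A one-generation exposure of luciferase-tagged malaria parasites in RPMI 1640/Albumax erythrocyte culture, 37 C and 5% CO2. Inhibition is inferred from decreased luminescence after adding detection reagent.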
On the % scale 0 is the no-effect control and ±100 the full control effect; potency means the concentration at half of the fitted maximal effect.

Structure (SMILES) | activity change, negative = inhibition | Potency
O=C(/C=C/c1cccs1)c1cc(Cl)ccc1OC(=O)N1CCOCC1 |  | 10.4 µM (active)
O=C(NCc1ccccn1)Nc1ccc(F)cc1 | 52.2% (inactive) | 
COc1ccccc1-c1sc2ccccc2c1-c1ccc(C(C)=O)cc1 | 7.12% (inactive) | 
Cc1ccc(C2Nc3cccc4cccc(c34)N2)cc1 | 0% (inactive) | 
Cn1ccnc1SCC(=O)Nc1ccc2c(c1)OCCO2 | 67.6% (inactive) | 
CCO[C@H]1OC(C(=O)N2CCCCCCC2)=C[C@@H](c2ccc(C(F)(F)F)cc2)[C@@H]1CCCO |  | 3.7 µM (active)
COc1ccc(NC(=O)c2cccc3c2C(=O)N(CC2CCCO2)C3)cc1OC (stereo unspecified) | -17.8% (inactive) | 
Cc1ccc2nc3n(c(=O)c2c1)CCC3 | 8.44% (inactive) | 
O=C(Oc1cccc(C(=S)N2CCOCC2)c1)c1cccc(Cl)c1 | 10.5% (inactive) | 
O=C(CN1CCN(C(=O)c2ccco2)CC1)Nc1ccc(Cl)c(C(F)(F)F)c1 | -1.32% (inactive) | 
O=C(O)CSc1c2c(nc3cc(C(=O)Nc4cccc(C(F)(F)F)c4)ccc13)CCCC2 | -7.64% (inactive) | 
COCCCN1C(=O)c2ccc(C(=O)OCC(=O)NCc3ccccc3OC)cc2C1=O | 10.5% (inactive) | 
Cc1ccc(OCCNC(=O)CNC(=O)c2ccc(C)c(C)c2)cc1 | 6% (inactive) | 
CC(C(=O)N1CCN(c2ccccc2F)CC1)c1ccc([N+](=O)[O-])cc1 (stereo unspecified) | -73.8% (inactive) | 
CCc1nnc(NC(=O)CSCc2cc(=O)n3cc(C)sc3n2)s1 | -17.5% (inactive) | 
COc1cccc(-c2nnc(SCCOc3ccc4c(C)cc(=O)oc4c3)o2)c1 | 40.1% (inactive) | 
O=C1C(=O)N(CCCN2CCOCC2)C(c2ccc([N+](=O)[O-])cc2)/C1=C(\O)c1ccc2c(c1)OCCO2 (stereo unspecified) | -15.6% (inactive) | 
CSc1nc2ccc(C)cc2c(=O)n1-c1cccnc1 | -8.37% (inactive) | 
CC(C)C[C@H](NC(=O)C1CCC(CNC(=O)[C@@H]2CCCN2C(=O)OC(C)(C)C)CC1)C(=O)O (stereo partly specified) | 5.48% (inactive) | 
Cn1c(CCc2ccccc2)nnc1SCC(N)=O | 2.6% (inactive) | 
Cc1ccc(C)c(NC(=O)c2cc(-c3cc(C)cc(C)c3O)n[nH]2)c1 | -16% [at 0.00184 µM] (inactive) | 
COc1cc(C(=O)Nn2c(CC(C)C)nc3ccccc3c2=O)cc(OC)c1OC | 39.7% (inactive) | 
COC(=O)C1=C(c2ccc(-c3ccccc3)c(F)c2)C[C@@H]2CC[C@H]1N2C(=O)NCc1ccc(F)cc1 |  | 13.1 µM (active)
Cc1ccc(NS(=O)(=O)c2ccc(C(C)(C)C)cc2)cn1 | -7.91% (inactive) | 
COC(=O)C1=C(c2ccc(F)cc2OCc2ccccc2)C[C@@H]2CC[C@H]1N2C(=O)NCc1ccc(Cl)cc1 |  | 11.7 µM (active)
Cc1cc(=O)oc2cc(OCCC[n+]3ccccc3)ccc12 |  | 5.22 µM (active)

Structure (SMILES) | activity change, negative = inhibition | Potency
O=C(O)C1CC=C(Cl)CC1C(=O)NCc1ccccc1 (stereo unspecified) | 1.48% (inactive) | 
Oc1c(C(c2ccccn2)N2CCOCC2)ccc2cccnc12 (stereo unspecified) |  | 9.28 µM (active)
O=C(Nc1cccc(-c2nnc(-c3ccccc3)o2)c1)C1CCCO1 (stereo unspecified) | -23.1% (inactive) | 
O=C(CC1SC(=Nc2ccccc2)N(Cc2ccccn2)C1=O)Nc1cccc(Cl)c1 (stereo unspecified) |  | 6.57 µM (active)
O=c1[nH]c(/C=C\c2cccc(C(F)(F)F)c2)nc(O)c1[N+](=O)[O-] |  | 9.28 µM (active)
Cc1ccc(C(=O)N/C(=C\c2cn(C)c3ccccc23)C(=O)N2CCN(C)CC2)cc1 | -20% (inactive) | 
Cc1cc(=O)oc2ccc(OCC(=O)O)cc12 | -2.39% (inactive) | 
O=C(Nc1ccncc1)Nc1ccc(F)cc1 |  | 6.57 µM (active)
O=C(Cn1ncc(N2CCCC2)c(Br)c1=O)c1ccc(Cl)cc1 | 94.5% (inactive) | 
Cn1c(CCNS(=O)(=O)c2ccc(F)cc2)nnc1SCc1cccnc1 | -12.3% (inactive) | 
O=C(/C=C/c1cccc([N+](=O)[O-])c1)OCC(=O)N1CCOCC1 | 31.3% (inactive) | 
Cc1cccc(CCNS(=O)(=O)c2ccc3c(c2)NC(=O)CO3)c1 | 12.1% (inactive) | 
O=C(COC(=O)c1ncc(Cl)c(Cl)c1Cl)NCc1ccccc1 | -2.97% (inactive) | 
Cc1ccccc1/C=C\c1nc(O)c([N+](=O)[O-])c(=O)[nH]1 | -10.1% [at 0.00184 µM] (inactive) | 
COC(=O)C1=C(c2ccc3ccccc3c2)C[C@@H]2CC[C@H]1N2C(=O)NCCO | 3.2% (inactive) | 
CCN(CC(=O)NCc1ccco1)S(=O)(=O)c1ccc(F)cc1 | 10.8% (inactive) | 
Cc1cc(C)c(S(=O)(=O)Nc2c(C)n(C)n(-c3ccccc3)c2=O)cc1[N+](=O)[O-] | -7.18% (inactive) | 
COc1cc(OC)cc(C(=O)NCCSCc2ccc(Cl)cc2)c1 | 6.73% (inactive) | 
O=C(Cn1nc(CNc2ccc(Cl)cc2)[n+]2c1CCCCC2)c1ccc(Cl)cc1 |  | 1.04 µM (active)
CN1C(=O)C(CC(=O)Nc2ccccc2)S/C1=N/c1nccs1 (stereo unspecified) | 41.6% (inactive) | 
COc1ccc(C(=O)COC(=O)Cn2cnc3c2c(=O)n(C)c(=O)n3C)c(OC)c1 | 41.3% (inactive) | 
O=C(Nc1cc(-c2nc3ncccc3o2)ccc1Cl)c1ccco1 | 10.3% (inactive) | 
CC(C)c1ccc(C(=O)OC2CCOC2=O)cc1 (stereo unspecified) | 11.3% (inactive) | 
Cc1c(C(=O)Nc2ccccn2)oc2ccc(Br)cc12 | 132% (inactive) | 
COc1cc2c(cc1OC)C(c1cccc([N+](=O)[O-])c1)=NCC2 | -14.1% (inactive) | 
